The list is not random: actives were taken first. Their share in the collection is about 1.5%.
JMJD2C inh – inhibitors of GASC-1 histone demethylase, primary screen, biochemical, fluorescence, DELFIA europium. Lysine-specific demethylase 4C (Homo sapiens), Q9H3R0. 330,000 compounds, 0.069% hits. GST-JMJD2C(1-420) H3K9me3 demethylation. AID 2099, 2009. inhibition, % at 2.35 µM;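 active = more than half of a compound's replicate wells show inhibition beyond 50%, single wells judged on their own value; inconclusive = some, but no more than half, of replicates pass 50% inhibition; inactive = no replicate passes 50% inhibition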;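 also: signal counts dimethyl H3K9 product captured on neutravidin plate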
Efflux pump inh – inhibitors of Candida efflux pumps in yeast, primary screen, S. cerevisiae, Nile Red, multiplex; 330,000 compounds, 0.44% hits; inhibition, % at 10 µM; S. cerevisiae Candida pump triplex;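 active = plate passing quality check with inhibition over a set limit, or well fluorescence over plate mean plus 4 SD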;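 also: Nile Red retained in pooled yeast measured as flow cytometry median fluorescence; higher means more Nile Red kept so more efflux inhibition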
NALP1 inh – NALP1 inflammasome inhibitors in reconstituted yeast, colorimetric, S. cerevisiae, triplicate retest. S. cerevisiae NALP1/ASC/caspase-1 growth, X-gal OD620, 72 h. inhibition, % at 10 µM. 280,000 compounds, 0.61% hits. AID 2071, 2009; in the data active = inhibition mostly above about 24%, no sharp cut-off; inactive = mostly below about 32%
PolyA inhibitor – polyadenylation inhibitors in yeast reporter cells, primary screen, luminescence, S. cerevisiae | S. cerevisiae SKY197-pL101 polyadenylation reporter, beta-gal luminescence; efflux-impaired pdr1/pdr3 knockout yeast; score 100 = 6 SD above DMSO | AID 1875, 2009 | 300,000 compounds, 0.02% hits | activity score, % at 12 µM;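 active = lowest replicate activity score at least 50, where 100 means six control SD above control mean; inconclusive = lowest score under 50 but half or more replicates reach 50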;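 also: yeast exposed to compound for 9 h at 30 °C; higher score means more reporter readthrough which indicates perturbed polyadenylation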
HDAC3 inhib – HDAC3 deacetylase inhibitors, primary screen, biochemical, fluorescence, cell-free homogeneous; Histone deacetylase 3 (Homo sapiens), O15379; 320,000 compounds, 0.15% hits; recombinant HDAC3, fluorogenic peptide/trypsin coupled; inhibition, % at 8.3 µM; in the data active = inhibition above about 26%, passing the limit was not always enough; inconclusive = no clear call, values can overlap the other calls
Target sequence (O15379 whole entry, looked up): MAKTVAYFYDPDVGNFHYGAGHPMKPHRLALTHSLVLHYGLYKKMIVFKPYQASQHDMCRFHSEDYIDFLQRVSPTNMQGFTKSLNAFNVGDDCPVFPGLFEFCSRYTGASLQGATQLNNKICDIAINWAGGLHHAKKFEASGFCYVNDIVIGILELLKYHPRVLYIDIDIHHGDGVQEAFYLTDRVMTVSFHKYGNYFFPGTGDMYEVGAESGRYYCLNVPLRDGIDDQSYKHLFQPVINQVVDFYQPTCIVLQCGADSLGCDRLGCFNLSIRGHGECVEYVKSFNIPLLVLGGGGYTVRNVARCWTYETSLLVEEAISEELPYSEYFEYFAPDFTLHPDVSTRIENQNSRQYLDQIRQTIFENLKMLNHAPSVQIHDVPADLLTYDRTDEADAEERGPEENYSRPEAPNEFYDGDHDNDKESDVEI
NLRP3 yeast inh – NALP3 inflammasome inhibitors in reconstituted yeast, primary screen, luminescence, uHTS; Yeast reconstituted NLRP3/ASC/caspase-1, beta-gal luminescence, 24 h; inhibition, % at 10 µM; 330,000 compounds, 0.39% hits;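 active = inhibition of 50% or more; inactive = inhibition below 50%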
Of the large screens only hits and unclear results are named; the others gave an inactive call.

CC(OC(=O)CNC(=O)C12CC3CC(CC(C3)C1)C2)C(=O)Nc1ncc(Cl)cc1Cl (centres undefined)	JMJD2C inh inconclusive, NALP1 inh 40
COCCN(Cc1cc2cc(C)ccc2n2nnnc12)C(=S)Nc1ccccc1C	NALP1 inh 24
CN(C)CCCN(C(=O)c1ccc2c(c1)CCCC2)c1nc2ccc(F)cc2s1	NALP1 inh 46.8
CC(NC(=O)C1CCN(C(=O)c2ccc(F)cc2)CC1)c1ccc(-n2ccnc2)cc1 (centres undefined)	none (no result: NALP1 inh, PolyA inhibitor)
O=C(NCC(=O)N1CCC(Cc2ccccc2)CC1)c1ccc(Cl)cc1	none
COc1ccc(-c2c(-c3ccccc3OC)oc3ccccc23)cn1	none (no result: NALP1 inh, PolyA inhibitor)
O=C(c1cccc(F)c1)N1C2C=CC(C2)C1(C(F)(F)F)C(F)(F)F (centres undefined)	none
Nc1nc(-c2ccco2)nn1C(=O)c1ccccc1	PolyA inhibitor inconclusive, HDAC3 inhib 35.3
CCN1/C(=C/C=C/C=C/c2sc3ccccc3[n+]2CC)Sc2ccccc21	Efflux pump inh 0.8, NALP1 inh 133, HDAC3 inhib 36
Cc1ccccc1CNC(=O)C(=O)NCC1OCCCN1S(=O)(=O)c1cccs1 (centres undefined)	none
Cc1ccc(-n2sc3ccccc3c2=O)cc1	HDAC3 inhib 52
O=C(NCCc1ccc([N+](=O)[O-])cc1)c1ccccc1	NALP1 inh 34
CCCCNCCOCCOc1ccc(Cl)cc1Br	NALP1 inh 52
O=C(O)c1sccc1S(=O)(=O)c1ccccc1	none
CCc1nc(N2CCN(C(C)=O)CC2)c2c3c(sc2n1)CC(C(C)(C)C)CC3 (centres undefined)	none
CC[n+]1c(/C=C2\Sc3ccccc3N2C)ccc2cccc(C)c21	NALP1 inh 100 (no result: Efflux pump inh, HDAC3 inhib, NLRP3 yeast inh)
Cc1cc(C)c(S(=O)(=O)Nc2ccccc2C(=O)N2CCCC2)c(C)c1	none
COc1ccc(NC(=O)NNC(=O)C(C)Oc2ccc3ccccc3c2)cc1 (centres undefined)	none
Cc1ccc(C(C)C)cc1OCCn1cncn1	none
CN1/C(=C/c2cccc[n+]2CCO)Sc2ccccc21	none
CCOC(=O)[C@H]1[C@H]2COc3ccc(OC)cc3[C@@H]2N2C(=O)c3cc(C)ccc3NC(=O)[C@@]12C	JMJD2C inh 51.6 (no result: Efflux pump inh, NALP1 inh, PolyA inhibitor)
O=C(CN1C(=O)COc2ccc(S(=O)(=O)N3CCCC3)cc21)NCc1ccccn1	none (no result: NALP1 inh)
O=C(O)CCC(=O)Nc1cc(C(F)(F)F)cc(C(F)(F)F)c1	none
COCC(=O)Nc1cc(C)cn(Cc2ccccc2Cl)c1=O	none
COC(=O)C(/C=N/OCc1ccc([N+](=O)[O-])cc1)NC(=O)c1ccccc1 (centres undefined)	HDAC3 inhib 44
CCN(CC(=O)NCc1cccs1)c1ccc(S(=O)(=O)N2CCN(C)CC2)cn1	NALP1 inh 39
CCCN1C(=O)c2ccc(C(=O)Nc3cc(C)ccc3O)cc2C1=O	JMJD2C inh 57
CCN1/C(=C/C=C/c2sc3ccccc3[n+]2CC)Sc2ccccc21	PolyA inhibitor 93 (no result: NALP1 inh)
COC(=O)c1ccc(CNC(=O)Cn2nnnc2CN(C)C(C)C)cc1	none
Cc1cccc(N2CCN(S(=O)(=O)c3cccc4nonc34)CC2)c1C	none
CCC(=O)N(CCc1ccccc1)Cc1cc2cc3c(cc2[nH]c1=O)OCO3	none
CC1CCCN(CCOCCOc2ccc(Cl)cc2Br)C1 (centres undefined)	NALP1 inh 42
CCCC(=O)n1nc(-c2ccco2)nc1N	HDAC3 inhib 40.3
Cc1ccc(Nc2nc(N/N=C/c3c[nH]c4ccccc34)nc(N3CCOCC3)n2)cc1	HDAC3 inhib 25.5
CCN1/C(=C/C=C/C=C/C=C/c2sc3ccccc3[n+]2CC)Sc2ccccc21	NALP1 inh 39
CCCNc1nc(Nc2ccc(C)cc2)nc(N2CCCC2)n1	NALP1 inh 42
CCOC(=O)/C=C/C(=O)Nc1nccs1	NALP1 inh 45.8
Cc1cc(Cl)ccc1OCCCC(=O)N1CCCCC1	none
O=C(/C=C/c1ccc([N+](=O)[O-])cc1)Nc1cccc(C(=O)Nc2ccccc2C(=O)O)c1	NALP1 inh 27.8 (no result: NLRP3 yeast inh)
O=C(Nc1ccccc1O)c1ccc2c(c1)C(=O)N(Cc1ccco1)C2=O	HDAC3 inhib 41 (no result: PolyA inhibitor)
COc1ccc(NC(=S)NCc2ccc(S(N)(=O)=O)cc2)cc1OC	JMJD2C inh 56, HDAC3 inhib inconclusive
COc1ccc(CNC(=O)[C@@H](NC(=O)C2CCN(C(=O)[C@@H](N)CCSC)CC2)C(C)C)cc1	none
COc1ccc(S(=O)(=O)NCC2CCCN(Cc3ccc(C)o3)C2)cc1 (centres undefined)	NALP1 inh 33.0
COC(=O)c1ccc(C(c2c(C)n(C)n(-c3ccccc3)c2=O)c2c(C)n(C)n(-c3ccccc3)c2=O)cc1	none
N=c1n(CC(=O)c2ccc([N+](=O)[O-])cc2)c2ccccc2n1Cc1ccc(Cl)cc1	NALP1 inh 64, HDAC3 inhib inconclusive
Cc1cccc(N(C)S(=O)(=O)c2csc(C(N)=O)c2)c1	none
COc1ccc(N(CN2C(=O)c3ccccc3C2=O)C(=O)COc2ccc(Cl)cc2Cl)cc1	none
Cc1ccc(OCCN2CCN(c3nc(NCc4ccco4)c4ccccc4n3)CC2)cc1	NALP1 inh 73
Oc1c(CN2CCN(c3ccccn3)CC2)cc(Cl)c2cccnc12	NALP1 inh 79
CC1(C)Cc2c(sc(NC(=O)COc3ccc(Cl)cc3)c2C#N)C(C)(C)N1	Efflux pump inh 1.6
Cc1onc(-c2ccccc2)c1C(=O)Nc1ccnn1C1CCCCC1	NALP1 inh 31.5
O=C(Nc1ccc(N2CCOCC2)cc1N1CCOCC1)c1ncoc1-c1cccc(F)c1	none
COc1ccc(C(=O)NCc2nnc(SCC(=O)c3ccccc3)o2)cc1	none
CSc1ccc(CCNC(=O)CN2C(=O)CCSc3ccccc32)cc1	none
O=C(Nc1ccccc1Cl)c1sccc1-c1ccccc1	none
C[C@@]12CC(=O)NC1N(C(=O)c1ccccc1)C(c1ccccc1OC(=O)c1ccccc1)C2 (some centres undefined)	none
Cc1cc(/C=C2\SC(=S)NC2=O)c(C)n1-c1cccc(O)c1	Efflux pump inh 0.8
CCCCNc1nc(-c2ccccc2)nc(-n2ccnc2)n1	NALP1 inh 44
CC(C)(C)OC(=O)COc1ccc(/C=N/NC(=O)CN2CCCCC2)cc1	none (no result: Efflux pump inh, HDAC3 inhib)
Cc1ccc2c(c1)CC(C)N2S(=O)(=O)c1nnc(NC(=O)CC(C)C)s1 (centres undefined)	none
COc1ccc(C2C(C(C)=O)=C(C)N=c3s/c(=C\c4cc(C)n(C)c4C)c(=O)n32)c(OC)c1 (centres undefined)	Efflux pump inh 2.5
